Assay [1] in a line: compounds binding Alexa647 anti-His antibody – biochemical, small-molecule microarray, 635 nm fluorescence, artefact control for SMM control protein annotation, primary screen (AID 1128).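 Also: score merges feature fluorescence with signal-to-noise for each printed compound spot.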 The conditions noted are these: higher = more signal.
Assay [2] deals with Human papillomavirus type 1a E7 protein (residues 1-88). As to the kind of experiment: HPV1a E7 small-molecule binders, primary screen, biochemical, small-molecule microarray, residues 1-88, 635 nm (AID 1129). Conditions: small-molecule microarray binding, fluorescence 635 nm; higher = more signal.
The target of assay [3] is Focal adhesion kinase 1 (Homo sapiens) (UniProt Q05397). As to the kind of experiment: PTK2 protein binding on printed compound slides – biochemical, small-molecule microarray, 635/667 nm fluorescence, BSA, DTT, primary screen (AID 1130).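 Also: composite of spot emission at 667 nm and signal to noise over triplicate slides.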 The conditions noted are these: 635 nm fluorescence, higher = more signal.
Focal adhesion kinase 1 (Homo sapiens), sequence (Q05397 whole entry, looked up): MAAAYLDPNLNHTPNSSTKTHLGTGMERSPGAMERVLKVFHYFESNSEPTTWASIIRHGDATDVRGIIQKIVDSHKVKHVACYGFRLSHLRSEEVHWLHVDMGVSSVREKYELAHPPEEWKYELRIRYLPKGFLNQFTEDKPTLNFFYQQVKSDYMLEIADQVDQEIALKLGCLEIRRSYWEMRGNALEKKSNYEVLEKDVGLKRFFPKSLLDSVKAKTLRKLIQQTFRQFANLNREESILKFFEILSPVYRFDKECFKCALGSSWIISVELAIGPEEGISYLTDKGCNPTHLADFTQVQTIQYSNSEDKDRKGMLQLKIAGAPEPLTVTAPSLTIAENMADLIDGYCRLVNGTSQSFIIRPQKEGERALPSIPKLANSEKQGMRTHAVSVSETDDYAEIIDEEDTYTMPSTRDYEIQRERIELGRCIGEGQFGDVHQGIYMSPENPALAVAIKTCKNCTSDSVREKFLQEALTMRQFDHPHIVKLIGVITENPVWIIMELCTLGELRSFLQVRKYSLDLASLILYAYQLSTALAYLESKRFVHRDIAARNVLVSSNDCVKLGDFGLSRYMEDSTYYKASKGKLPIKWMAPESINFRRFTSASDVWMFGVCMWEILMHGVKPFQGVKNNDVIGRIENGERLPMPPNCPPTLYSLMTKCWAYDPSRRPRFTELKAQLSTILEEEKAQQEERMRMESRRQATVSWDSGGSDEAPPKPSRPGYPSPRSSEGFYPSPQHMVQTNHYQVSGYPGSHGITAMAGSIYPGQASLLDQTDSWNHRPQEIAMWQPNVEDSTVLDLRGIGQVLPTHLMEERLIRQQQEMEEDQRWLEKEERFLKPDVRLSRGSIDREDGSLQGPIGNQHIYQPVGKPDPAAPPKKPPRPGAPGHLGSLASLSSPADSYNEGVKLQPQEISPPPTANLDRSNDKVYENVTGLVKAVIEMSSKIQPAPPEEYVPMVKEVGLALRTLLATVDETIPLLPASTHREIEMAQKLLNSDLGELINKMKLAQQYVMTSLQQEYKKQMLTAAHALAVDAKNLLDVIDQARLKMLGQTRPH
Assay [4] concerns Fibrinogen (Alexa647-labelled). As to the kind of experiment: Alexa647-fibrinogen binding to printed small molecules – biochemical, small-molecule microarray, 635/667 nm fluorescence, artefact control for SMM control-protein annotation, profiling panel (AID 1131).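 Also: z-score merges 667 nm fluorescence with per-spot signal-to-noise over triplicate slides.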 Conditions: fibrinogen-A647 binding fluorescence, higher = more signal.
Assay [5] concerns the target Follistatin (Homo sapiens) (UniProt P19883). As to the kind of experiment: FST protein binding to printed compounds – biochemical, small-molecule microarray, 635/667 nm fluorescence, primary screen (AID 1132). Conditions: 635 nm fluorescence, higher = more signal.
Assay [6] addresses Fibroblast growth factor 2 (Homo sapiens) (UniProt P09038). As to the kind of experiment: basic fibroblast growth factor binding to printed compounds – biochemical, small-molecule microarray, 635/667 nm fluorescence, primary screen (AID 1133). Conditions: FGF2, fluorescence 635/667, higher = more signal.
Assay [7] can be described thus: JC-1 mitochondrial potential readout, lung cancer cells – cell-based, A549, JC-1 fluorescence, basal, 24 h, 100 nL, profiling panel (AID 1138).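 Also: A549 lung adenocarcinoma cells under basal conditions with no added stimulus; test concentration not given here.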 The conditions noted are these: higher = more signal.
The next assay concerns Lefty1. As to the kind of experiment: Lefty1 protein binding to printed compounds – biochemical, small-molecule microarray, 635/667 nm fluorescence, primary screen (AID 1139). The conditions noted are these: fluorescence 635/667, higher = more signal.
The subject of assay [8] is wheat germ agglutinin (Triticum aestivum), Alexa647-labelled. The assay can be described thus: Alexa647-WGA lectin binding to printed small molecules – biochemical, small-molecule microarray, 635/667 nm fluorescence, artefact control for SMM control-protein annotation, profiling panel (AID 1140).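 Also: score merges 667 nm feature emission with signal to noise over triplicate slides.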 Conditions: WGA-A647 binding, 635 nm fluorescence, higher = more signal.
Assay [9] has as its target Luciferin 4-monooxygenase (Photinus pyralis) (UniProt P08659). The assay can be described thus: inhibition of purified Photinus pyralis luciferase – biochemical, luminescence, purified enzyme, 2006 set, primary screen (AID 1141).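 Also: cell-free assay with purified firefly luciferase at 100 ng per well in PBS; test concentration not given here.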 Conditions: purified firefly luciferase, SteadyGlo luminescence, 30 min; higher = more signal, called active from +8 up or from −8 down.
The subject of assay [10] is Wnt5a (protein binding on small-molecule microarray). The assay can be described thus: small molecules binding Wnt5a protein – biophysical, small-molecule microarray, 635/667 nm fluorescence, primary screen (AID 1142).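 Also: fluorescence read at 667 nm with signal to noise per printed feature.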 Conditions: 635 nm fluorescence, higher = more signal.
Assay [11] is described as follows: ATP-based viability of Huh7 replicon cells – cell-based, CellTiter-Glo luminescence, basal, 48 h, cytotoxicity control for HCV replication inhibitor project, primary screen (AID 1143).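 Also: Huh7 hepatoma cells carrying a hepatitis C replication reporter with no stimulus; test concentration not given here.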 Conditions: higher = more signal, called active from +8 up or from −8 down. A general note: In antiviral work, replicon cells carry a viral genome segment that copies itself.
A short description of assay [12]: Pseudomonas biofilm growth suppression – PAO1 strain, BacTiter-Glo luminescence, LB-PBS, primary screen (AID 1144). The conditions noted are these: P. aeruginosa PAO1 biofilm, 12 h, higher = more signal.
Assay [13] in a line: basal CRE-LacZ reporter activity in PC12 – cell-based, unstimulated, primary screen (AID 1145). Conditions: no forskolin, luminescence, 4.5 h, higher = more signal, called active from +8 up or from −8 down.
Assay [14] in a line: forskolin-driven CRE-LacZ activity in PC12 – cell-based, CRE-LacZ reporter, forskolin-stimulated, primary screen (AID 1146).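 Also: PC12 cells with 6xCRE LacZ reporter stimulated by forskolin 10 µM; beta-galactosidase reporter signal reflecting CREB driven transcription.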 The conditions noted are these: luminescence, 4.5 h, higher = more signal, called active from +8 up or from −8 down.
Assay [15] deals with Streptavidin (Streptomyces avidinii) (UniProt P22629). The assay can be described thus: compounds binding control protein streptavidin – biophysical, small-molecule microarray, 635/667 nm fluorescence, artefact control for SMM compound annotation, primary screen (AID 1147).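 Also: signal reflects streptavidin binding to arrayed compounds as a control protein.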 Conditions: higher = more signal.
Streptavidin (Streptomyces avidinii), sequence (P22629 whole entry, looked up): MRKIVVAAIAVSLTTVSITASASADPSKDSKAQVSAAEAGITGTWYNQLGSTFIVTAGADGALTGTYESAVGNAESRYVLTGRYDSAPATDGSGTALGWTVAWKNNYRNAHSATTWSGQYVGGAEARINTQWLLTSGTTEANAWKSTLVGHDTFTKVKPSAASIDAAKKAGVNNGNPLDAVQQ
Assay [16] is described as follows: probe aInhba binding on compound microarray – biochemical, small-molecule microarray, 635/667 nm fluorescence, primary screen (AID 1148).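 Also: score merges 667nm spot fluorescence with signal-to-noise for antibody binding to printed compounds.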 Conditions: higher = more signal.
The target in assay [17] is Torsin-1A (Homo sapiens) (UniProt O14656). As to the kind of experiment: TOR1A wild-type binding on microarray – cell lysate, small-molecule microarray, lysate, 635/667 nm, primary screen (AID 1149). The conditions noted are these: COS7 hTOR1A-WT lysate, 635 nm fluorescence, higher = more signal.
Torsin-1A (Homo sapiens), sequence (O14656 whole entry, looked up): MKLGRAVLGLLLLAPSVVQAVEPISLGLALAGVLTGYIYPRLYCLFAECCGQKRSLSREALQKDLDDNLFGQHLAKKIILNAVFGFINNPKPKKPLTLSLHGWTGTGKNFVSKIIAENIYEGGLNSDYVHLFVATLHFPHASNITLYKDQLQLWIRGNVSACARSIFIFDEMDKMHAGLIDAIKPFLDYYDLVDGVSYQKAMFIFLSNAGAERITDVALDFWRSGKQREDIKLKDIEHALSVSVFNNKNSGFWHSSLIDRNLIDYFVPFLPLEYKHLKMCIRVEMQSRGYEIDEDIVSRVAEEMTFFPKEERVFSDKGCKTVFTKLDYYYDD
For assay [18] the target is unchanged. As to the kind of experiment: torsin A mutant lysate binding on microarrays – cell lysate, small-molecule microarray, COS7 lysate, 635/667 nm fluorescence, primary screen (AID 1150).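 Also: score pools 667 nm emission and signal to noise measuring lysate protein binding.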 The conditions noted are these: COS7 hTOR1A mutant lysate, 635 nm fluorescence, higher = more signal.
In assay [19] the test system is Sonic hedgehog protein (Shh). The assay can be described thus: Sonic hedgehog microarray binding compounds – biochemical, small-molecule microarray, 635/667 nm fluorescence, primary screen (AID 1151).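 Also: Shh protein binding to compounds spotted on small-molecule microarray slides; score combines spot fluorescence intensity with signal-to-noise across triplicate slides.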 Conditions: 635 nm fluorescence, higher = more signal.

Molecules are shown by their SMILES. Calls of active or inactive are those of the source. Unless noted, no rule for the calls is given here.

Fibroblast growth factor 2 (Homo sapiens), sequence (P09038 whole entry, looked up): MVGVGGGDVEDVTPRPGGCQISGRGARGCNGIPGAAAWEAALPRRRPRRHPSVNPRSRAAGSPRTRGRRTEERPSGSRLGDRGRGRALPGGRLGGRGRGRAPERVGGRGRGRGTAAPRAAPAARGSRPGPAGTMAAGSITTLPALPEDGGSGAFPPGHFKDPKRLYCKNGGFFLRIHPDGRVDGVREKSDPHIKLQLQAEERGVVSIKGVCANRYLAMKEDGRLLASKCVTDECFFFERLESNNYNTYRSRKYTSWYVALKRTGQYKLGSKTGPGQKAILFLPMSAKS
Luciferin 4-monooxygenase (Photinus pyralis), sequence (P08659 whole entry, looked up): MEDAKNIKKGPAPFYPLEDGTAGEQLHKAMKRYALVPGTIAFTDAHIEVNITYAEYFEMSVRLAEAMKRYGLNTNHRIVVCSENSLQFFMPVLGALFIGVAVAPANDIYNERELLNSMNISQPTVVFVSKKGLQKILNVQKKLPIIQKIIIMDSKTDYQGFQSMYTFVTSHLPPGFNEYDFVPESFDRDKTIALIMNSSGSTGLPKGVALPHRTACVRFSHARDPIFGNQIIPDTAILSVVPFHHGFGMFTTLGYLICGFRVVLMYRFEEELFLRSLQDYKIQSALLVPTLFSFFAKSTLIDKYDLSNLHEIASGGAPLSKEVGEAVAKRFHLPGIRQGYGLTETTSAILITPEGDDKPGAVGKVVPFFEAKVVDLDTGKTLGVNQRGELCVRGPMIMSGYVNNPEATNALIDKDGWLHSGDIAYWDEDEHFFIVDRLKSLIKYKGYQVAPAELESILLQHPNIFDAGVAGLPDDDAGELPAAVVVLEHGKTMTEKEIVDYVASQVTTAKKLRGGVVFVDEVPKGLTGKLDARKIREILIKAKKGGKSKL
Follistatin (Homo sapiens), sequence (P19883 whole entry, looked up): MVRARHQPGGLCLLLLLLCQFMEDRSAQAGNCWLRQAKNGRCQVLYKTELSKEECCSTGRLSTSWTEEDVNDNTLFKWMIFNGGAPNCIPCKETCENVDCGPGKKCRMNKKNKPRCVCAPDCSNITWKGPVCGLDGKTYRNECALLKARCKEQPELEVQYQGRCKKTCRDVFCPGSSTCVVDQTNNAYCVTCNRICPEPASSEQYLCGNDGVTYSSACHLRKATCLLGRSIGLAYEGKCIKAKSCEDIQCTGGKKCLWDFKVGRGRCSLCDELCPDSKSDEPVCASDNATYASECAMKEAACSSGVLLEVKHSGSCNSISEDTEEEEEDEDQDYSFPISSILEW

With `CC(CO)N1C(=O)[C@@H]2[C@H]3C(=O)OCC=C[C@H]3OC23C=CCN(c2ccc4ccccc4c2)C(=O)[C@@H]13` (stereo not given in full), the composite z-score is -0.786 in assay [1]; -1.21 in assay [2]; 0.204 in assay [3]; -1.83 in [4]; -2.31 in assay [5]; -1.55 in [6]. Besides, the composite z-score in the assay with Lefty1 is -2.07; in assay [8], -0.515; in [10], -1.02; in [15], -1.06; in assay [16], -0.128; with Torsin-1A (Homo sapiens) [17] it was -2.15. Moreover, the values for the composite z-score (with Torsin-1A (Homo sapiens) [18]; in [19]) were -1.05 and -1.19, respectively. For the same compound, the z-score is 0.599 in assay [7]; -0.0768 (inactive) in assay [9]; 0.417 (inactive) in assay [11]; 1.19 (inactive) in assay [12]; 0.862 (inactive) in assay [13]; -0.702 (inactive) in assay [14].

Turning to `Cc1cccc([C@H]2C[C@H]3C(Br)=C[C@@]2(CO)C(=O)[C@]32CO2)c1`, the composite z-score in assay [1] is 0.338; in assay [2], -0.15; in assay [3], 0.259; in [4], -1.05; in assay [5], 0.39; in assay [6], -0.117. Also, the composite z-score in the assay on Lefty1 was 0.433; in assay [8], -0.549; in [10], 0.253; in [15], -0.376; in assay [16] it was -0.128; with Torsin-1A (Homo sapiens) [17], -1.59. The composite z-score with Torsin-1A (Homo sapiens) [18] was -1.08; in [19], 0.462. The z-score in assay [7] was -0.843; in assay [9] it was 0.75 (inactive); in [11], -0.376 (inactive); in [12] it was -0.53 (inactive); in [13], -0.595 (inactive); in [14], 3.9 (inactive).

`O=C1N(Cc2ccccc2)Cc2ccccc2C[C@@]12COC(c1ccc(OCCCO)cc1)=N2`: the composite z-score in assay [1] was 2.26; in assay [2] it was 1.16; in assay [3] it was 0.622; in assay [4], -0.143; in [5], 1.39; in [6], 0.22. Besides, the composite z-score with Lefty1 was -0.197; in assay [8], 0.196; in assay [10], 0.165; in assay [15], -0.0644; in assay [16] it was 0.108; with Torsin-1A (Homo sapiens) [17], 0.356. Further, the composite z-score in the assay with Torsin-1A (Homo sapiens) [18] was found to be 0.695; in [19], 0.0301. Moreover, the z-score was -0.503 in assay [7]; -1.26 (inactive) in [9]; -5.94 (inactive) in assay [11]; 1.31 (inactive) in assay [12]; 1.45 (inactive) in [13]; -2.33 (inactive) in [14].

Turning to `Cc1ccc(N2C(=O)c3ccccc3[C@@H](C(=O)NCCN3CCOCC3)[C@@H]2c2ccc(CO)cc2)nc1`, the composite z-score is -0.227 in [1]; -0.818 in [2]; -0.317 in assay [3]; -2.27 in assay [4]; 0.37 in [5]; -1.08 in assay [6]. In addition, the composite z-score was -0.702 in the assay on Lefty1; -0.183 in [8]; -0.275 in [10]; -1.42 in assay [15]; 0.0051 in [16]; -2.75 with Torsin-1A (Homo sapiens) [17]. Also, the figures for the composite z-score (with Torsin-1A (Homo sapiens) [18]; in assay [19]) were -1.65 and 0.179, respectively. The z-score in assay [7] is -0.0724; in assay [9], 1.09 (inactive); in assay [11], 0.209 (inactive); in assay [12] it was -0.479 (inactive); in [13], 0.145 (inactive); in assay [14], -0.479 (inactive).
